Experimental data reported in PubChem BioAssay AID1851 (National Center for Advancing Translational Sciences (NCATS), 2009).
Screen size: about 16,000 compounds; about 2,600 (16%) were called active. Not shown: some 20% with an inconclusive outcome. The list is a sample of the results. Unmarked numbers belong to inactive results. Calls come from the whole dose curve; as a rule, active = well fitted curve in the direction sought with a large enough effect; inconclusive = small, poorly fitted or top-dose-only effect, or effect the other way; inactive = no such curve, though single readings can be large or run the other way.

Each compound was assayed against Cytochrome P450 2D6 (Homo sapiens) (UniProt P10635) (assay: Cytochrome panel assay with activity outcomes). Conditions: recombinant CYP, pro-luciferin dealkylation, luminescence, p450-cyp2d6; series mostly up to 57.1 µM.
% is set by controls: 0 for no effect and ±100 for the full control effect.

Chain of Cytochrome P450 2D6 (Homo sapiens) (P10635 whole entry, looked up): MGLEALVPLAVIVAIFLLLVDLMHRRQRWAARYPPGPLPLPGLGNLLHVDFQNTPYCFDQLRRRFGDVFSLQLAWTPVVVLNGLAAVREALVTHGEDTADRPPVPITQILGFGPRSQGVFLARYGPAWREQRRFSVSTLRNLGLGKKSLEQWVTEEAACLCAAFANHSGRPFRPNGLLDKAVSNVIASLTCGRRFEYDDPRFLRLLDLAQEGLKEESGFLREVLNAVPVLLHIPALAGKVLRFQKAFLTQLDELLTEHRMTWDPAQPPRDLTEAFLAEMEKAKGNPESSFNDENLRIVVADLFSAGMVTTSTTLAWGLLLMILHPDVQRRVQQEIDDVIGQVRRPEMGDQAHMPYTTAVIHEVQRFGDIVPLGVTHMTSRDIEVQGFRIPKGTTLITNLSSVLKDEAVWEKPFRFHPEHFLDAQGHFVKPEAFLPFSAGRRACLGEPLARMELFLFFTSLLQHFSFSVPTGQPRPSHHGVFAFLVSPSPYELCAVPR

SMILES	AC50	activity, negative = inhibition
COc1ccc(C(=O)N2CCC3(CCN(C)CC3)CC2)cc1	inactive	–
COc1ccc(-c2ccc(N)[n+](CCCC(=O)O)n2)cc1	inactive	–
CC(=O)Nc1ccc2nc(C3CCCCC3)[nH]c2c1	12.6 µM (active)	–
COc1cccc(/C=N/Nc2nc(N3CCCC3)nc(N3CCCC3)n2)c1O	inactive	–
CCOCC(=O)Nc1cc(C(=O)Nc2ccccc2)ccc1Cl	inactive	–
COC(=O)C(NS(=O)(=O)c1ccc(NC(C)=O)cc1)C(C)C (centres undefined)	inactive	–
O=C(CN(Cc1ccccc1Cl)C(=O)c1ccc(CN2CCOCC2)o1)NCC1CCCO1 (centres undefined)	7.08 µM (active)	–
Fc1cc(Br)ccc1NC(=S)NCCc1ccccc1	20 µM (active)	–
Cc1c(Cl)cnc(NC(=O)COC(=O)CCS(=O)(=O)c2ccccc2)c1Cl	inactive	–
CN1CCN(c2ncc3nc(-c4cn(C)c5ccccc45)c(=O)n(CCc4ccccc4)c3n2)CC1	inactive	–
COc1ccc(CNc2ccnc(-c3ccccc3OC)n2)c(OC)c1	3.98 µM (active)	–
O=C1[C@@H]2[C@H]3[C@H](O)[C@H](O)C/C(=N/OC[C@@H](O)COCc4ccco4)[C@@H]3CC[C@H]2C(=O)N1c1ccc(F)cc1F	–	10.9% [at 11.4 µM]
COc1cc(C(=O)NCC(c2cccnc2)N2CCN(C)CC2)cc(OC)c1OC (centres undefined)	inactive	–
CCCOc1ccc(C(=O)NNC(=S)NC(=O)CC)cc1	inactive	–
CCCC/C=C/C(NC(=O)c1ccc(C(F)(F)F)cc1)c1ccccc1 (centres undefined)	inactive	–
CCN(Cc1cc(Cl)cc(C)c1O)Cc1c(O)ccc2ccccc12	1.26 µM (active)	–
CC(C)N(CC(=O)O)CC(=O)O	–	12.3% [at 11.4 µM]
CC[N+](CC)(CC(=O)Nc1c(C)cccc1C)Cc1ccccc1	0.00794 µM (active)	–
CCC1CC(CSc2ncn[nH]2)OC1=O (centres undefined)	inactive	–
COc1ccccc1CN1CCCC2(CCN(S(C)(=O)=O)CC2)C1	0.0631 µM (active)	–
Cc1ccc(S(=O)(=O)N[C@H]2COC(=O)[C@@H](C)COC(=O)[C@H](C)NC(=O)C/C=C\[C@H]2C)cc1	–	-1.17% [at 11.4 µM]
N#Cc1cc(N)ccc1Sc1ccc(Cl)cc1	22.4 µM (active)	–
Cc1ccc(-n2c(=O)[nH]cc(C(=O)N3CCc4ccccc43)c2=O)cc1	inactive	–

SMILES	AC50	activity, negative = inhibition
CC(=O)NNc1nc2ccccc2s1	inactive	–
COc1ccc(NC(=O)N2CCCC3(CCN(C(=O)c4ccco4)CC3)C2)cc1	inactive	–
COC(=O)CCC(=O)Nc1cccc2ccccc12	inactive	–
CCNc1ncc2nc(CCc3ccccc3)c(=O)n(-c3ccc(OC)cc3)c2n1	0.251 µM (active)	–
CC(C)(C)c1cc(Br)c(O)c(CN(Cc2cc(C(C)(C)C)cc(Br)c2O)C2CCCCC2)c1	0.2 µM (active)	–
COc1ccc(CNc2ncncc2-c2cccc(NS(C)(=O)=O)c2)c(OC)c1	25.1 µM (active)	–
COc1ccc([N+](=O)[O-])cc1N(CC(O)CN(CC(C)C)CC(C)C)S(=O)(=O)c1ccccc1 (centres undefined)	0.398 µM (active)	–
CCc1nnc(NC(=O)CCC(=O)N2CCN(c3ccccn3)CC2)s1	inactive	–
C/C(CC(=O)NCc1ccco1)=N\NC(=O)Cc1cccc2ccccc12	inactive	–
CC(C)(O)c1cn(-c2nonc2N)nn1	inactive	–
CC(=O)C[C@H](c1ccc([N+](=O)[O-])cc1)c1c(O)c2ccccc2oc1=O	inactive	–
Cc1nc2ccccn2c1/C(O)=C1\C(=O)C(=O)N(CCN2CCOCC2)C1c1cccnc1 (centres undefined)	inactive	–
CC(=O)Nc1ccc(Sc2ncccc2C(=O)Nc2ccc(F)cc2)cn1	inactive	–
O=C(O)c1ccccc1C(=O)Nc1nccs1	inactive	–
CC(C)CN(CC(C)C)C1=N/C(=C\c2ccco2)C(=O)N1c1ccccc1	inactive	–
COc1ccc(-n2c(=O)c(-c3cccs3)nc3cnc(N4CCNCC4)nc32)cc1	inactive	–
CCOC(=O)n1ccn(C)c1=S	inactive	–
COc1ccccc1NC(=O)c1ccc(-n2cccn2)nc1	7.94 µM (active)	–
COc1cccc(C2=NOC(C(=O)Nc3ccc(OC)c(OC)c3)C2)c1 (centres undefined)	inactive	–
CCOc1ccc(N2C(=O)CN=C2Nc2ccccc2Cl)cc1	inactive	–
CCc1ccccc1NC(=O)c1nnn(CC(=O)Nc2cccc(C)c2C)c1N	inactive	–
CCOc1ccc(C2=[N+]([O-])C(C)(C)N(O)C2(C)C)cc1	inactive	–
COC(=O)c1[nH]c(C)c(/C(O)=C2\C(=O)C(=O)N(CCN(C)C)C2c2cccs2)c1C (centres undefined)	inactive	–

SMILES	AC50	activity, negative = inhibition
COCCSc1nnc(NC(=O)C(C)(C)C)s1	inactive	–
NC(=O)c1ncn([C@@H]2O[C@@H](CO)[C@@H](O)[C@H]2O)c1O	inactive	–
COc1ccc(CNc2ncncc2-c2ccccc2CN(C)C)c(OC)c1	2.51 µM (active)	–
CC12c3ccccc3C(c3ccccc31)C1C(=O)N(Cc3cccnc3)C(=O)C12 (centres undefined)	inactive	–
O=C(NNC(=O)c1ccccc1-n1cccc1)c1ccc(Cl)c(Cl)c1	inactive	–
N/C(=N\c1nc2ccccc2o1)NC(=O)c1ccccc1F	inactive	–
COCCn1c(Cc2ccccc2)nnc1SCc1nc2ccccc2c(=O)[nH]1	inactive	–
COc1ccccc1CNc1ccnc(-c2ccc(N(C)C)cc2)n1	0.501 µM (active)	–
CC(=O)c1ccc(NC(=O)C2(c3ccccc3)CCOCC2)cc1	inactive	–
CCOC(=O)COc1c(OC)cc(Cl)cc1C1Nc2ccccc2C(=O)N1c1ccc(F)cc1 (centres undefined)	inactive	–
COc1ccc2nc(SCC(=O)Nc3ccc4c(c3)OCCO4)[nH]c2c1	inactive	–
O=[N+]([O-])c1cc(Cl)cc2c1nc(NCCO)c1ccccc12	–	-18% [at 11.4 µM]
CC(=O)N(CC(O)CN(C(C)=O)c1c(I)c(C(=O)NC[C@@H](O)CO)c(I)c(C(=O)NC[C@@H](O)CO)c1I)c1c(I)c(C(=O)NC[C@@H](O)CO)c(I)c(C(=O)NC[C@@H](O)CO)c1I	–	3.76% [at 25.6 µM]
CCOC(=O)N1CCN(c2nc(-c3cccs3)cc(C(F)(F)F)n2)CC1	inactive	–
C[N+](C)(C)CCO	inactive	–
O=C(CP(=O)(c1ccccc1)c1ccccc1)Nn1cnnc1	inactive	–
COc1ccc(C2CC(=O)CC(=O)C2n2cncn2)cc1 (centres undefined)	inactive	–
COc1ccc(-n2c(=O)c(-c3ccccc3)nc3cnc(N4CCNCC4)nc32)cc1	inactive	–
CCOc1ccccc1NC(=O)CN1CCC(NC(=O)c2ccccc2)CC1	15.8 µM (active)	–
C=CCSc1nc2ccccc2n1C(=O)/C=C/c1cc(OC)c(OC)c(OC)c1	inactive	–
COCC(=O)N1CCC2(CCCN(C(=O)Nc3cccc(C#N)c3)C2)CC1	inactive	–
O=C(O)c1cc2cc(Cc3cccnc3)ccc2o1	inactive	–
CN(Cc1cccc2ccccc12)Cc1cccc2ccccc12	0.398 µM (active)	–

SMILES	AC50	activity, negative = inhibition
NS(=O)(=O)c1cc2c(cc1C(F)(F)F)N[C@H](Cc1ccccc1)NS2(=O)=O	inactive	–
COc1ccc(-c2csc(-n3ncc(-c4cccs4)c3N)n2)cc1	inactive	–
COc1cccc(-c2cncnc2NCc2ccccc2OC)c1	7.94 µM (active)	–
N[C@H](C(=O)O)c1ccc(C(=O)O)c(O)c1	inactive	–
N#C/C(=C\c1cccs1)C(=O)NCC1CCCO1 (centres undefined)	inactive	–
CC(=O)c1sc(N)c(C(=O)OC(C)C)c1C	inactive	–
Cc1ccc(C(=O)NCCNC(=O)CN2CCOCC2)cc1	inactive	–
O=c1c(-c2cccs2)nc2cncnc2n1-c1ccccc1	inactive	–
Nc1nc(Nc2ccccc2)nc2c1ncn2[C@@H]1O[C@@H](CO)[C@H](O)[C@@H]1O	inactive	–
CCOC(=O)C1=C(c2ccccc2)N=c2s/c(=C\c3ccc(O)cc3)c(=O)n2C1c1cccs1 (centres undefined)	inactive	–
O=c1c(-c2ccccc2)nc2cncnc2n1Cc1ccccc1Cl	inactive	–
CN(C)Cc1ccccc1-c1cc(NCc2cccs2)ncn1	2 µM (active)	–
O=C(N/N=C/c1ccco1)c1ccccn1	inactive	–
CCOC(=O)CC(NC(=O)c1ccco1)c1ccc(OC)cc1 (centres undefined)	inactive	–
O=C1c2ccccc2-c2n[nH]c3cccc1c23	0.398 µM (active)	–
CC(=O)N(O)CCCCCNC(=O)CCC(=O)N(O)CCCCCNC(=O)CCC(=O)N(O)CCCCCN	inactive	–
CCC(=O)Nc1ccc(NC(=O)CSc2nnnn2-c2cccnc2)cc1C	inactive	–
O=C(c1cnccn1)N1CCC[C@@]2(CCN(c3ccncc3)C2)C1	inactive	–
c1ccc2nc(C3=NCCN3)cnc2c1	inactive	–
O=c1c(-c2nc3ccccc3s2)cccn1Cc1ccc(Cl)cc1	inactive	–
